molecular target: AgAbp1; test: SPOT peptide array binding signal intensity (averaged, normalized) (arbitrary units (background-subtracted, floor 0; scale differs between SH3 domains)); higher = stronger binding of the SH3 domain to the peptide
In short: (§1)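 Four yeast species supplied the SH3 domains, which were expressed as GST fusions in E. coli BL21(DE3) and purified on glutathione Sepharose. Incubation with cellulose membranes carrying synthetic 15-mer peptides, cysteines exchanged for serines, ran overnight at 4°C at 10 μg/ml in TBS-based blocking buffer. Binding signal is reported as normalized, background-subtracted spot intensity averaged over replicates, in arbitrary units not shared between domains.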

Binder	SPOT peptide array binding signal intensity
VPKEPAPAPPPEPDM	≤ 0

molecular target: AgBbc1; test: as above
In short: as §1

Binder	SPOT peptide array binding signal intensity
VPKEPAPAPPPEPDM	0.5

molecular target: AgBem1-D1; test: as above
In short: as §1

Binder	SPOT peptide array binding signal intensity
VPKEPAPAPPPEPDM	≤ 0

molecular target: AgBzz1-D1; test: as above
In short: as §1

Binder	SPOT peptide array binding signal intensity
VPKEPAPAPPPEPDM	≤ 0

molecular target: AgBzz1-D2; test: as above
In short: as §1

Binder	SPOT peptide array binding signal intensity
VPKEPAPAPPPEPDM	7

molecular target: AgCyk3; test: as above
In short: as §1

Binder	SPOT peptide array binding signal intensity
VPKEPAPAPPPEPDM	≤ 0

molecular target: AgFus1; test: as above
In short: as §1

Binder	SPOT peptide array binding signal intensity
VPKEPAPAPPPEPDM	4.75

molecular target: AgHof1; test: as above
In short: as §1

Binder	SPOT peptide array binding signal intensity
VPKEPAPAPPPEPDM	3.88

molecular target: AgHse1; test: as above
In short: as §1

Binder	SPOT peptide array binding signal intensity
VPKEPAPAPPPEPDM	8

molecular target: AgLsb1; test: as above
In short: as §1

Binder	SPOT peptide array binding signal intensity
VPKEPAPAPPPEPDM	≤ 0

molecular target: AgLsb4; test: as above
In short: as §1

Binder	SPOT peptide array binding signal intensity
VPKEPAPAPPPEPDM	≤ 0

molecular target: AgMyo5; test: as above
In short: as §1

Binder	SPOT peptide array binding signal intensity
VPKEPAPAPPPEPDM	520

molecular target: AgNbp2; test: as above
In short: as §1

Binder	SPOT peptide array binding signal intensity
VPKEPAPAPPPEPDM	12

molecular target: AgRvs167; test: as above
In short: as §1

Binder	SPOT peptide array binding signal intensity
VPKEPAPAPPPEPDM	0.167

molecular target: AgSho1; test: as above
In short: as §1

Binder	SPOT peptide array binding signal intensity
VPKEPAPAPPPEPDM	3.75

molecular target: AgSla1-D1-D2; test: as above
In short: as §1

Binder	SPOT peptide array binding signal intensity
VPKEPAPAPPPEPDM	≤ 0

molecular target: AgSla1-D3; test: as above
In short: as §1

Binder	SPOT peptide array binding signal intensity
VPKEPAPAPPPEPDM	0.75

molecular target: CaAbp1-D1; test: as above
In short: as §1

Binder	SPOT peptide array binding signal intensity
VPKEPAPAPPPEPDM	≤ 0

molecular target: CaAbp1-D2; test: as above
In short: as §1

Binder	SPOT peptide array binding signal intensity
VPKEPAPAPPPEPDM	≤ 0

molecular target: CaBbc1; test: as above
In short: as §1

Binder	SPOT peptide array binding signal intensity
VPKEPAPAPPPEPDM	≤ 0

molecular target: CaBem1-D1; test: as above
In short: as §1

Binder	SPOT peptide array binding signal intensity
VPKEPAPAPPPEPDM	1.5

molecular target: CaBzz1-D1; test: as above
In short: as §1

Binder	SPOT peptide array binding signal intensity
VPKEPAPAPPPEPDM	42.8

molecular target: CaBzz1-D2; test: as above
In short: as §1

Binder	SPOT peptide array binding signal intensity
VPKEPAPAPPPEPDM	2.75

molecular target: CaCyk3; test: as above
In short: as §1

Binder	SPOT peptide array binding signal intensity
VPKEPAPAPPPEPDM	≤ 0

molecular target: CaFus1; test: as above
In short: as §1

Binder	SPOT peptide array binding signal intensity
VPKEPAPAPPPEPDM	39

molecular target: CaHof1; test: as above
In short: as §1

Binder	SPOT peptide array binding signal intensity
VPKEPAPAPPPEPDM	≤ 0

molecular target: CaHse1; test: as above
In short: as §1

Binder	SPOT peptide array binding signal intensity
VPKEPAPAPPPEPDM	2.12

molecular target: CaLsb1; test: as above
In short: as §1

Binder	SPOT peptide array binding signal intensity
VPKEPAPAPPPEPDM	≤ 0

molecular target: CaLsb4; test: as above
In short: as §1

Binder	SPOT peptide array binding signal intensity
VPKEPAPAPPPEPDM	≤ 0

molecular target: CaMyo5; test: as above
In short: as §1

Binder	SPOT peptide array binding signal intensity
VPKEPAPAPPPEPDM	180

molecular target: CaNbp2; test: as above
In short: as §1

Binder	SPOT peptide array binding signal intensity
VPKEPAPAPPPEPDM	37

molecular target: CaRvs167; test: as above
In short: as §1

Binder	SPOT peptide array binding signal intensity
VPKEPAPAPPPEPDM	≤ 0

molecular target: CaRvs167-3; test: as above
In short: as §1

Binder	SPOT peptide array binding signal intensity
VPKEPAPAPPPEPDM	3.25

molecular target: CaSho1; test: as above
In short: as §1

Binder	SPOT peptide array binding signal intensity
VPKEPAPAPPPEPDM	3.5

molecular target: CaSla1-D1-D2; test: as above
In short: as §1

Binder	SPOT peptide array binding signal intensity
VPKEPAPAPPPEPDM	9

molecular target: CaSla1-D3; test: as above
In short: as §1

Binder	SPOT peptide array binding signal intensity
VPKEPAPAPPPEPDM	≤ 0

molecular target: ScAbp1; test: as above
In short: as §1

Binder	SPOT peptide array binding signal intensity
VPKEPAPAPPPEPDM	≤ 0

molecular target: ScBbc1; test: as above
In short: as §1

Binder	SPOT peptide array binding signal intensity
VPKEPAPAPPPEPDM	≤ 0

molecular target: ScBem1-D1; test: as above
In short: as §1

Binder	SPOT peptide array binding signal intensity
VPKEPAPAPPPEPDM	≤ 0

molecular target: ScBzz1-D1; test: as above
In short: as §1

Binder	SPOT peptide array binding signal intensity
VPKEPAPAPPPEPDM	≤ 0

molecular target: ScBzz1-D2; test: as above
In short: as §1

Binder	SPOT peptide array binding signal intensity
VPKEPAPAPPPEPDM	21

molecular target: ScCyk3; test: as above
In short: as §1

Binder	SPOT peptide array binding signal intensity
VPKEPAPAPPPEPDM	≤ 0

molecular target: ScFus1; test: as above
In short: as §1

Binder	SPOT peptide array binding signal intensity
VPKEPAPAPPPEPDM	≤ 0

molecular target: ScHof1; test: as above
In short: as §1

Binder	SPOT peptide array binding signal intensity
VPKEPAPAPPPEPDM	≤ 0

molecular target: ScHse1; test: as above
In short: as §1

Binder	SPOT peptide array binding signal intensity
VPKEPAPAPPPEPDM	7.25

molecular target: ScLsb1; test: as above
In short: as §1

Binder	SPOT peptide array binding signal intensity
VPKEPAPAPPPEPDM	≤ 0

molecular target: ScLsb2; test: as above
In short: as §1

Binder	SPOT peptide array binding signal intensity
VPKEPAPAPPPEPDM	≤ 0

molecular target: ScLsb3; test: as above
In short: as §1

Binder	SPOT peptide array binding signal intensity
VPKEPAPAPPPEPDM	≤ 0

molecular target: ScLsb4; test: as above
In short: as §1

Binder	SPOT peptide array binding signal intensity
VPKEPAPAPPPEPDM	≤ 0

molecular target: ScMyo3; test: as above
In short: as §1

Binder	SPOT peptide array binding signal intensity
VPKEPAPAPPPEPDM	1170

molecular target: ScMyo5; test: as above
In short: as §1

Binder	SPOT peptide array binding signal intensity
VPKEPAPAPPPEPDM	779

molecular target: ScNbp2; test: as above
In short: as §1

Binder	SPOT peptide array binding signal intensity
VPKEPAPAPPPEPDM	10.5

molecular target: ScPex13; test: as above
In short: as §1

Binder	SPOT peptide array binding signal intensity
VPKEPAPAPPPEPDM	≤ 0

molecular target: ScRvs167; test: as above
In short: as §1

Binder	SPOT peptide array binding signal intensity
VPKEPAPAPPPEPDM	≤ 0

molecular target: ScSho1; test: as above
In short: as §1

Binder	SPOT peptide array binding signal intensity
VPKEPAPAPPPEPDM	≤ 0

molecular target: ScSla1-D1-D2; test: as above
In short: as §1

Binder	SPOT peptide array binding signal intensity
VPKEPAPAPPPEPDM	3.5

molecular target: ScSla1-D3; test: as above
In short: as §1

Binder	SPOT peptide array binding signal intensity
VPKEPAPAPPPEPDM	6.5

molecular target: SpAbp1-D1; test: as above
In short: as §1

Binder	SPOT peptide array binding signal intensity
VPKEPAPAPPPEPDM	≤ 0

molecular target: SpBbc1; test: as above
In short: as §1

Binder	SPOT peptide array binding signal intensity
VPKEPAPAPPPEPDM	1.12

molecular target: SpBzz1-D1; test: as above
In short: as §1

Binder	SPOT peptide array binding signal intensity
VPKEPAPAPPPEPDM	≤ 0

— the supplement of paper PMC4466140
